The source of these data is the supplement of paper PMC7530171.

Several values for one entry are separate records, joined by “and”; a condition that tells them apart may be missing. Identical values can stand only once. Counter-ions that a name gives are not always drawn. ± gives the standard deviation.

The assay concerns THP-1 macrophages infected with Mycobacterium tuberculosis H37Rv. Description: intracellular M.tb growth inhibition relative to DMSO (0) and 4 uM bedaquiline (100); higher = stronger inhibition of intracellular bacterial growth. The following applies: 10 µM; 4 days. As to the method: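 OICR kinase inhibitor library screened in duplicate at 10 uM against THP-1 macrophages (PMA-differentiated) infected with M. tuberculosis H37Rv-pTEC27 (tdTomato RFP), 4 days at 37 C. Rows with complete host cell loss (placeholder inhibition 0, cell loss 100) were removed.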
As to `Nc1ccc(C(=O)Nc2cccc(-c3nc(N4CCOCC4)c4oc5ncccc5c4n3)c2)cn1`, the “intracellular M.tb growth inhibition” value turned out to be 17.6 ± 65%. Consider `C[S+]([O-])c1ccc(-c2nc(-c3ccc(F)cc3)c(-c3ccncc3)[nH]2)cc1` (stereo not given), for which the “intracellular M.tb growth inhibition” value is 14.3 ± 12%. Consider `CS(=O)(=O)N1CCN(Cc2cc3nc(-c4cccc5[nH]ncc45)nc(N4CCOCC4)c3s2)CC1` [GDC-0941 bismesylate], for which the “intracellular M.tb growth inhibition” value was determined as 56 ± 26%. In the case of `CC#CC(=O)Nc1ccc2ncnc(Nc3cccc(Br)c3)c2c1` it was 3.12 ± 4.4%; in that of `Cc1cccc(-c2[nH]c(C(C)(C)C)nc2-c2ccc3c(c2)OCO3)n1`, -67.3 ± 53%; in that of `Cc1cc(C(=O)Nc2cc(Nc3ccc4c(/C=C/c5ccccn5)n[nH]c4c3)ccc2F)n(C)n1`, -16.4 ± 71%. With `CC(C)[C@H](CO)Nc1nc(Nc2ccc(C(=O)O)c(Cl)c2)c2ncn(C(C)C)c2n1` [Purvalanol B], the “intracellular M.tb growth inhibition” value is 2.54 ± 10%. In the case of `Cc1[nH]c(/C=C2\C(=O)Nc3cc(-c4ccccc4)ccc32)c(C)c1CCC(=O)O` it was -5.41 ± 25%; in that of `CCOc1cc2ncc(C#N)c(Nc3ccc(OCc4ccccn4)c(Cl)c3)c2cc1NC(=O)/C=C/CN(C)C` [Neratinib], -146 ± 210%. On to `CNC(=O)c1ccccc1Sc1ccc2c(/C=C/c3ccccn3)n[nH]c2c1` [Axitinib], for which the “intracellular M.tb growth inhibition” value turned out to be 33.9 ± 1.6%. In the case of `CN1CCC(COc2cnc(-c3cccc(Cn4nc(-c5cccc(C#N)c5)ccc4=O)c3)nc2)CC1`, the “intracellular M.tb growth inhibition” value was determined as 48.3 ± 68%.

Consider `CN(C)Cc1cccc(N=C(c2ccccc2)c2c(O)[nH]c3cc(C(=O)N(C)C)ccc23)c1`, for which the “intracellular M.tb growth inhibition” value is -213 ± 320%. On to `COc1cc2c(cc1OC)-c1[nH]nc(Nc3cccc(F)c3)c1C2`, for which the “intracellular M.tb growth inhibition” value was 62.2 ± 12%. For `Cc1[nH]c(/C=C2\C(=O)Nc3ccc(S(=O)(=O)N(C)c4cccc(Cl)c4)cc32)c(C)c1C(=O)N1CCN(C)CC1` the value was 41.9 ± 66%; for `C/C(=N\N=C(N)N)c1ccc(NC(=O)Nc2ccc(/C(C)=N/N=C(N)N)cc2)cc1`, 63.3 ± 10%; for `CC#CC(=O)Nc1cc2c(Nc3ccc(F)c(Cl)c3)ncnc2cn1`, -68.3 ± 97%. For the compound `COc1cc(SC)ccc1C(=O)N1CCC(Cc2ccccc2)CC1`, the “intracellular M.tb growth inhibition” value came out at 41.8 ± 12%. In the case of `Nc1ncnc2c1c(-c1cccc(OCc3ccccc3)c1)cn2C1CC(CN2CCC2)C1` (stereo not given), the “intracellular M.tb growth inhibition” value was -22.8 ± 12%. Regarding `Nc1ncnc2n[nH]c(Nc3ccc(F)cc3)c12`, the “intracellular M.tb growth inhibition” value is -2.38% and 4.47%. In the case of `O=C1NC(=O)/C(=C/c2ccc(-c3ccc(F)cc3O)o2)S1`, the “intracellular M.tb growth inhibition” value came to 25.3 ± 6.9%.

Turning to `CCn1c(-c2nonc2N)nc2cnc(Oc3cccc(NC(=O)c4ccc(OCCN5CCOCC5)cc4)c3)cc21`, the “intracellular M.tb growth inhibition” value came to 54.4 ± 77%. `O=S(=O)(NCCNC/C=C/c1ccc(Br)cc1)c1cccc2cnccc12` [H 89 dihydrochloride]: the “intracellular M.tb growth inhibition” value was 70.3 ± 6.1%.

Consider `Cc1ccc(S(=O)(=O)Nc2nc3ccccc3nc2Nc2ccc3nsnc3c2)cc1`, for which the “intracellular M.tb growth inhibition” value is -56.4 ± 99%. For the compound `COc1cc(OC2CCN(C)CC2)ccc1Nc1ncc2c(n1)n(C1CCCC1)c(=O)n2C`, the “intracellular M.tb growth inhibition” value is -17.7 ± 25%. For `NC(=O)Nc1cc(-c2cccc(F)c2)sc1C(=O)N[C@H]1CCCNC1`, the “intracellular M.tb growth inhibition” value was -218 ± 310%.

Regarding `Cc1cc(Nc2cc(C)c(C#N)c(NC(C)CCCC(C)(C)O)n2)n[nH]1` (stereo not given) [TC-A 2317 hydrochloride], the “intracellular M.tb growth inhibition” value is -257 ± 200%. In the case of `Oc1cccc(-c2nc(N3CCOCC3)c3sccc3n2)c1` [PI3-Kinase a Inhibitor 2] it was -170 ± 240%; in that of `Cc1cc(Nc2nc(N[C@@H](C)c3ncc(F)cn3)ncc2Cl)[nH]n1`, -234 ± 120%; in that of `CN(C)CCOc1cc(-c2cn[nH]c2)ccc1NC(=O)C1COc2ccccc2O1` (stereo not given), -97.9 ± 79%. On to `CC(C)(C)c1nc2c3cc[nH]c(=O)c3c3cc(F)ccc3c2[nH]1` [Merck-5], for which the “intracellular M.tb growth inhibition” value was -268 ± 290%. In the case of `Nc1cc(N)c(N)cc1N` [FAK Inhibitor 14], the “intracellular M.tb growth inhibition” value was found to be 6.73 ± 56%.

With `Cn1c(=O)c(Oc2ccc(F)cc2F)cc2cnc(NC3CCOCC3)nc21`, the “intracellular M.tb growth inhibition” value is -140 ± 130%. For the compound `O=c1oc2c(O)c(O)cc3c(=O)oc4c(O)c(O)cc1c4c23` [Ellagic acid], the “intracellular M.tb growth inhibition” value was -20.9 ± 30%. Turning to `C=CC(=O)Nc1cccc(Oc2nc(Nc3ccc(N4CCN(C)CC4)cc3OC)ncc2Cl)c1`, the “intracellular M.tb growth inhibition” value was -39 ± 120%. In the case of `CN1C(=O)C(Cc2c[nH]c3ccccc23)NC1=S` (stereo not given) [Necrostatin-1] it was -8.08 ± 36%. Take `CO[C@@H](C(=O)N1Cc2[nH]nc(NC(=O)c3ccc(N4CCN(C)CC4)cc3)c2C1)c1ccccc1`: the “intracellular M.tb growth inhibition” value was -228 ± 250%. In the case of `COc1cc2ncnc(Nc3ccc(F)c(Cl)c3)c2cc1OCCCN1CCOCC1` [Gefitinib], the “intracellular M.tb growth inhibition” value was found to be 54.4 ± 28%.

Turning to `CCN(CC)CCCCNc1ncc2cc(-c3cc(OC)cc(OC)c3)c(NC(=O)NC(C)(C)C)nc2n1`, the “intracellular M.tb growth inhibition” value came to 34.4 ± 29%. In the case of `O=C1NCCCc2c1oc1ccc(O)cc21` it was 11 ± 28%; in that of `O=C(O)c1ccc2c3c1cccc3c(=O)n1c3ccccc3nc21` [STO-609 acetic acid], -29.1 ± 36%.
